Results from PubChem BioAssay AID441 (NMMLSC, 2006).
The whole screen tested about 24,000 compounds, of which about 70 (0.3%) were called active. The full list was thinned out, with actives kept by preference. Unmarked numbers belong to inactive results. Cut-off read from the data, not from the text of the source: active = inhibition above about 30%; inconclusive = no clear call, values can overlap the other calls; inactive = below that.

Target: N-formyl peptide receptor 2 (Homo sapiens) (UniProt P25090)
Sequence (P25090 whole entry, looked up): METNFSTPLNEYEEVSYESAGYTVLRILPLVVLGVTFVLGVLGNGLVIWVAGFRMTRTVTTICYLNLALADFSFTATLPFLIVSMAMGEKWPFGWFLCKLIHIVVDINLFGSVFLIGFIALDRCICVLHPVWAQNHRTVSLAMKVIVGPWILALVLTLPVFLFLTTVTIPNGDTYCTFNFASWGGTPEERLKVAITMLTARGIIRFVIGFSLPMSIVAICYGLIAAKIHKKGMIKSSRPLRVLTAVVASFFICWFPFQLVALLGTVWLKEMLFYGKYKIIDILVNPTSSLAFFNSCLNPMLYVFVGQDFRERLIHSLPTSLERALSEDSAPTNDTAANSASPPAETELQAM
Assay: small molecules displacing FPRL1 fluorescent ligand – cell-based, FPR counter-screen, flow cytometry, primary screen (AID 441);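 note: 0% = buffer alone and 100% = receptor blocker peptide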
Settings: FPRL1-expressing cells, fluorescent ligand binding inhibition, active compounds read high, concentration not given here

| Compound | inhibition |
| --- | --- |
| C/C(=C(\C#N)C(=O)NCCCN1CCOCC1)N(C)C | -7.6% |
| CCn1c(SCC(=O)Nc2ccccc2F)nc2c(c1=O)SC(C)C2 (stereo not given) | 4.3% |
| Cc1nc2ccccc2c2oc(C(=O)NCC3CCCO3)cc12 (stereo not given) | 3.5% |
| CN(Cc1ccccc1)C(=O)CCNC(=O)Cn1cnc2ccccc2c1=O | -4.8% |
| O=C1C(=O)N(CCN2CCOCC2)C(c2ccccn2)/C1=C(/O)c1ccc(Cl)cc1 (stereo not given) | -6.2% |
| CCCS(=O)(=O)N1CCC(C(=O)NCCCN(C)Cc2ccccc2)CC1 | -2.9% |
| O=C(Cn1nc(Cc2cccnc2)c2ccccc2c1=O)NCC1COc2ccccc2O1 (stereo not given) | -7.3% |
| Cc1cc(NC(=O)c2cc(-c3cccs3)on2)nn1Cc1ccc(Cl)cc1 | 2% |
| COC(=O)[C@H](C(C)C)n1c(C)c(C(C)=O)c(C(C)=O)c1C | 31.1% (active) |
| O=C1CCc2cc(S(=O)(=O)N3CCC(C(=O)NCc4ccccc4Cl)CC3)ccc2N1 | -0.3% |
| CCn1ncc(Br)c1C(=O)Nc1cc(C)ccc1F | -0.1% |
| C/C(N)=C(\C#N)C(=O)NCCc1ccccn1 | -4.6% |
| O=C(O)C1CCCCC1C(=O)Nc1ccc(Cl)cc1 (stereo not given) | -0.4% |
| O=C(Nc1ccccc1)N(Cc1cccnc1)Cc1ccco1 | 3.6% |
| CN1C(=O)c2ccccc2C(C(=O)NCCCN2CCCC2)C1c1c[nH]c2ccccc12 (stereo not given) | -4.5% |
| C=CCNC(=O)CSc1nc2sc(C)c(C)c2c(=O)[nH]1 | -8.9% |
| O=C(NCCCN1CCN(Cc2ccccc2)CC1)C1CCN(S(=O)(=O)N2CCCC2)CC1 | 2% |
| CC(C)Nc1nc(N(c2ccccc2)c2ccccc2)nc(-n2ccnc2)n1 | -7.8% |
| COc1cccc(C(CC(=O)NCCN2CCOCC2)NS(=O)(=O)c2ccc(C)cc2)c1OC (stereo not given) | 0.8% |
| COc1ccc(N2C(=O)CCC(C(=O)N(C)C3CCCCC3)C2c2ccc(OC)c(OC)c2)cc1 (stereo not given) | -4.6% |
| CC(C)Cc1cc(C(=O)Nc2cc(Br)ccc2O)no1 | -1.4% |
| COc1cc(C2C(C(=O)c3ccc(C)o3)=C(O)C(=O)N2Cc2cccnc2)ccc1O (stereo not given) | 28.1% |
| Cc1cc(Nc2ccccc2)n(CCC#N)n1 | 9.1% |
| CCOc1ccccc1NC(=O)C1CCN(S(=O)(=O)c2c(C)nn(C)c2C)CC1 | -6.7% |
| COc1cc2c(cc1OC)C(c1ccc(C)o1)CC(=O)N2 (stereo not given) | -0.6% |
